{"source": "PubChem BioAssay AID743395", "about": "(Broad Institute, 2014)", "note": "The whole screen tested about 1,200 compounds, of which about 480 (40%) were called active. How the calls were made is not given here. So high a share suggests a set chosen from earlier hits. Not all results are given here. Measured potencies and affinities stand elsewhere."}
{"assay": "viability loss in human hepatoma cells – cell-based, CellTiter-Glo luminescence, cherry-pick, set 2, cytotoxicity control, dose response (AID 743395)", "conditions": "HepG2 viability, CellTiter-Glo ATP luminescence, 72 h; series mostly up to 26 µM"}
{"smiles": "COCCCNc1nnc(Cc2ccc(Cl)cc2)c(=O)[nH]1", "outcome": "inactive"}
{"smiles": "N#CCC(=O)N/N=C/c1cn(Cc2cccc3ccccc23)c2ccccc12", "outcome": "inactive"}
{"smiles": "O=C(CN1CCN(S(=O)(=O)c2ccccc2)CC1)Nc1ccccc1Cl", "outcome": "inactive"}
{"smiles": "COc1ccc2oc(C(=O)N3CCN(C(=O)c4ccco4)CC3)c(C)c2c1", "outcome": "inactive"}
{"smiles": "COc1ccc(NC(=O)c2ccc(NC(=O)c3nc4nccc(C)n4n3)cc2)cc1", "outcome": "inactive"}
{"smiles": "CCCc1nc2ccccc2c(C(=O)OCC(=O)NCc2ccc3c(c2)OCO3)c1CC", "outcome": "inactive"}
{"smiles": "COc1ccc(CC(=O)Nc2nccs2)cc1S(=O)(=O)N1CCOCC1", "outcome": "inactive"}
{"smiles": "Cc1ccc(S(=O)(=O)N2CCOCC2)cc1NC(=O)COC(=O)c1ccc(Cl)nc1", "outcome": "inactive"}
{"smiles": "Cc1ccc(S(=O)(=O)N(C)C[C@@H]2OCCCC[C@@H](C)Oc3ccc(NS(=O)(=O)c4ccc(Cl)cc4)cc3C(=O)N([C@@H](C)CO)C[C@@H]2C)cc1", "outcome": "inactive"}
{"smiles": "Cc1ccc(S(=O)(=O)Nc2ccc3c(c2)C(=O)N([C@@H](C)CO)C[C@H](C)[C@H](CN(C)S(=O)(=O)c2ccc(C)cc2)OCCCC[C@@H](C)O3)cc1", "outcome": "inactive"}
{"smiles": "C[C@H](CO)N1C[C@H](C)[C@H](CN(C)C(=O)NC2CCCCC2)Oc2ncc(-c3cc4ccccc4o3)cc2C1=O", "outcome": "inactive"}
{"smiles": "C[C@@H]1CN([C@H](C)CO)C(=O)c2cc(NC(=O)Cc3ccccc3)ccc2O[C@@H]1CN(C)S(C)(=O)=O", "outcome": "inactive"}
{"smiles": "COc1ccc(S(=O)(=O)Nc2ccc3c(c2)C(=O)N([C@H](C)CO)C[C@@H](C)[C@@H](CN(C)Cc2ccc(C(F)(F)F)cc2)O3)cc1", "outcome": "inactive"}
{"smiles": "COc1ccc(S(=O)(=O)Nc2ccc3c(c2)C(=O)N([C@@H](C)CO)C[C@@H](C)[C@H](CN(C)Cc2ccc(Oc4ccccc4)cc2)O3)cc1", "outcome": "inactive"}
{"smiles": "CCCNC(=O)N1[C@H](CO)[C@@H](c2ccc(C3=CCCC3)cc2)[C@@H]1CN(C)C(C)=O", "outcome": "inactive"}
{"smiles": "N#C[C@@H]1[C@H](c2ccc(-c3cccc(F)c3)cc2)[C@H](CO)N1C(=O)NC1CCCC1", "outcome": "inactive"}
{"smiles": "CCOc1ccccc1N1CCN(C(=O)c2cc3ccccc3cc2OC)CC1", "outcome": "inactive"}
{"smiles": "Cc1nn(C)c(C)c1/C=C/C(=O)O", "outcome": "inactive"}
{"smiles": "COc1cc(/C=C/C(=O)O)cc(S(=O)(=O)Nc2ccc3cn[nH]c3c2)c1OC", "outcome": "inactive"}
{"smiles": "O=C(CSC1=NNC(c2ccccn2)S1)Nc1ccccc1", "note": "(stereo unspecified)", "outcome": "inactive"}
{"smiles": "COc1ccc(C)cc1NC(=O)CNC(c1ccccc1)c1ccc(C)cc1", "note": "(stereo unspecified)", "outcome": "inactive"}
{"smiles": "CN(C)S(=O)(=O)c1ccc2c(c1)/C(=C/c1cc3c([nH]1)CCCC3)C(=O)N2", "outcome": "inactive"}
{"smiles": "COC(=O)Cn1c(=NC(=O)c2cc(-c3cccs3)nc3ccccc23)sc2cc(S(N)(=O)=O)ccc21", "outcome": "inactive"}
{"smiles": "CN(c1ccc(O)cc1)c1nc(-c2cccs2)cs1", "outcome": "inactive"}
{"smiles": "C=CCN=c1scc(C)n1/N=C/c1ccc(O)c(O)c1", "outcome": "inactive"}
{"smiles": "COCOc1cccc(CN2CCC(C)(Oc3cccc(C#N)c3)C2)c1", "note": "(stereo unspecified)", "outcome": "inactive"}
{"smiles": "O=C(NCc1cccs1)c1cc(-c2ccccc2)nn1CC1CC(c2cccc([N+](=O)[O-])c2)=NO1", "note": "(stereo unspecified)", "outcome": "inactive"}
{"smiles": "C=CCN1C(=O)/C(=C/C=C2/N(CC)c3ccc(S(=O)(=O)N(C)C)cc3N2CC)SC1=S", "outcome": "inactive"}
{"smiles": "COc1ccc2c(c1)C(=O)CC(c1ccc3c(c1)OCCO3)O2", "note": "(stereo unspecified)", "outcome": "inactive"}
{"smiles": "CCOc1ccc(Cl)cc1C1=CC(=O)C[C@H](c2ccc(OC)cc2)C1", "outcome": "inactive"}
{"smiles": "COc1ccc(C2CN=NC23CCc2ccccc2C3=O)cc1", "note": "(stereo unspecified)", "outcome": "inactive"}
{"smiles": "CCOC(=O)c1[nH]c(C)c(/C(O)=C2\\C(=O)C(=O)N(CCCN3CCOCC3)C2c2cccs2)c1C", "note": "(stereo unspecified)", "outcome": "inactive"}
{"smiles": "CC(C)CC1Nc2ncnc(N3CCN(c4ccccn4)CC3)c2N(Cc2ccc(Br)cc2)C1=O", "note": "(stereo unspecified)", "outcome": "inactive"}
{"smiles": "COc1ccc(-n2nnnc2C(c2ccccc2)N2CCN(C/C=C/c3ccccc3)CC2)cc1", "note": "(stereo unspecified)", "outcome": "inactive"}
{"smiles": "O=C(NNC(=O)c1ccncc1)Nc1ccc(Cl)cc1", "outcome": "inactive"}
{"smiles": "CCN1C(=O)[C@H]2[C@@H](c3ccc(-c4ccc(Cl)c(Cl)c4)cc3)N[C@@](C)(C(=O)OC)[C@H]2C1=O", "outcome": "inactive"}
{"smiles": "NC(=O)CC(NC(=O)Cc1ccc(Br)cc1)c1ccc(NC2CC3CCC2C3)c([N+](=O)[O-])c1", "note": "(stereo unspecified)", "outcome": "inactive"}
{"smiles": "CN(C)/C=C1\\C=C2C(=O)c3ccccc3N2C1=O", "outcome": "inactive"}
{"smiles": "CC(O)CNc1nc(N)[nH]c(=O)c1N=Nc1ccccc1", "note": "(stereo unspecified)", "outcome": "inactive"}
{"smiles": "CCC(C(=O)OCC(=O)C1(O)CCC2C3CCC4=CC(=O)CCC4(C)C3C(O)CC21C)C(C)C", "note": "(stereo unspecified)", "outcome": "inactive"}
{"smiles": "OC[C@@H]1[C@@H](c2ccccc2)C2(CN(Cc3ccccc3F)C2)N1Cc1ccccc1F", "outcome": "inactive"}
{"smiles": "NC(=O)c1cc(Cl)ccc1OCC(=O)NC1CC1", "outcome": "inactive"}
{"smiles": "O=C(c1ccccc1F)N1CC[C@@H]2[C@H](CO)Nc3ccc(Br)cc3[C@@H]21", "outcome": "inactive"}
{"smiles": "COc1ccc(C#Cc2ccc3c(c2)[C@@H]2[C@@H](CCN2C(=O)c2cccc(F)c2)[C@@H](CO)N3)cc1", "outcome": "inactive"}
{"smiles": "O=C(NCc1nnnn1-c1ccc(Cl)cc1)C(=O)c1c[nH]c2ccccc12", "outcome": "inactive"}
{"smiles": "COc1ccc(NC(=O)N[C@@H]2CC[C@@H](CCn3cc(-c4ccc(F)cc4)nn3)O[C@@H]2CO)cc1", "outcome": "inactive"}
{"smiles": "NNC(=O)c1[nH]c2ccc(Cl)cc2c1-c1ccccc1", "outcome": "inactive"}
{"smiles": "CC1CN(S(=O)(=O)c2cccc(C(=O)Nc3cc(Cl)ccc3N3CCOCC3)c2)CC(C)O1", "note": "(stereo unspecified)", "outcome": "inactive"}
{"smiles": "O=C(NC(Cc1ccccc1)C(=O)N1CCN(S(=O)(=O)c2ccccc2F)CC1)c1ccccc1", "note": "(stereo unspecified)", "outcome": "inactive"}
{"smiles": "CC(C)(C)C(=O)OCc1nc(-c2ccc(O)c(O)c2)cs1", "outcome": "inactive"}
{"smiles": "CO[C@@H](CN(C)S(=O)(=O)c1ccc(C)cc1)[C@H](C)CN([C@H](C)CO)S(=O)(=O)c1cccc(Cl)c1", "outcome": "inactive"}
{"smiles": "COc1ccc(CNC(=O)c2cc3c(c(-c4cccc(-c5ccc(C#N)cc5)c4)n2)[C@@H](CCO)N([S@](=O)C(C)(C)C)C3)cc1", "outcome": "inactive"}
{"smiles": "CC(Sc1nc2ccccc2c(=O)n1C)C(=O)Nc1ccc2c(c1)OCCO2", "note": "(stereo unspecified)", "outcome": "inactive"}
{"smiles": "COc1cccc(C(=O)c2c[nH]c(C(=O)NCCCN3CCOCC3)c2)c1", "outcome": "inactive"}
{"smiles": "c1ccc(CCN(Cc2ccccc2)Cc2nc(C3CC3)no2)cc1", "outcome": "inactive"}
{"smiles": "O=C(CCN1CCCCC1)N1CCc2c([nH]c3ccccc23)C1c1cccnc1", "note": "(stereo unspecified)", "outcome": "inactive"}
